# Test results from PubChem BioAssay (Tox21).
# A number with no mark means an inactive call. Results filed as inconclusive are left out. Entries that show only a call come without a potency. The source made the active and inactive calls. Unless noted, the call rests on the fitted dose curve; in most records, active means well fitted curve in the direction sought with a large enough effect in the repeat runs; inconclusive means weak or mixed curves; inactive means no such curve, though single readings can be large; an effect the other way counts as inactive or inconclusive.
# Columns and labels:
# [1] = molecular target: Nuclear receptor subfamily 1 group I member 3 (Homo sapiens) (UniProt Q14994); assay: qHTS assay to identify small molecule agonists of the constitutive androstane receptor (CAR) signaling pathway (AID 1224839); further: nearly all actives have a fitted effect of over 15% in size; further: potency means the concentration at half of the fitted maximal effect;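 on activation: HepG2 cells stably carrying human CAR and a CYP2B6 luciferase reporter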
# Method in brief: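 Compounds tested at 15 concentrations on HepG2 cells stably harbouring hCAR and CYP2B6-2.2kb reporter constructs, co-treated with PK11195 (0.75 uM final), 24 h at 37 C; luminescent reporter signal quantified.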
# [2] = qHTS assay to identify small molecule antagonists of the estrogen related receptor signaling pathway with the pleiotropic PPARgamma coactivator (PGC) from Tox21 10K library - cell viability counter screen (AID 1224840; active means well fitted cell-killing curve with a large enough effect in the repeat runs, not every such curve was filed as active; further: nearly all actives have a fitted effect of over 40% in size)
# Method in brief: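 Cell viability is measured by CellTiter-Fluor fluorescence in PGC/ERR cells that receive compounds after a 6-hour attachment period and are then incubated 17.5 hours at 37 C.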
# [3] = molecular target: Thyrotropin receptor (Homo sapiens) (UniProt P16473); assay: qHTS assay to identify small molecule agonists of the thyroid stimulating hormone receptor (TSHR) signaling pathway (AID 1224843; calls by dose curve; further: nearly all actives have a fitted effect of over 45% in size)
# Method in brief: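 A cell-based cAMP HTRF format was run in TSHR-transfected HEK293 cells, 800 per well. Treatment: 30 min, room temperature. Detection: 1 h with labelled cAMP and anti-cAMP cryptate. Concentration-response over 15 points, three replicates.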
# [4] = qHTS assay to identify small molecule agonists of the hypoxia (HIF-1) signaling pathway - cell viability counter screen (AID 1224844; calls by dose curve; further: nearly all actives have a fitted effect of over 50% in size)
# Method in brief: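 Viability counter screen: HRE-bla ME-180 cells plated 5 hrs before compound addition, treated 17 hrs at 37C and 5% CO2, then CellTiter-Glo added after the FRET reporter read; luminescence after 30 min.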
# [5] = qHTS assay to identify small molecule agonists of H2AX (AID 1224845; active means well fitted activation curve with a large enough effect in the signal ratio in the repeat runs, not every such curve was filed as active; the % refers to the signal ratio)
# Method in brief: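 Phospho-H2AX Ser139 measured by HTRF (ex 320 nm; em 665 and 620 nm) after 24 hr antibody incubation. Compounds, 15 concentrations, 0.76% DMSO, were applied to CHO-K1 cells for 3hr at 37C before lysis.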
# [6] = qHTS assay to identify small molecule agonists of the hypoxia (HIF-1) signaling pathway (AID 1224846; active means well fitted activation curve with a large enough effect in the signal ratio in the repeat runs, not every such curve was filed as active; the % refers to the signal ratio)
# Method in brief: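 Agonist mode reporter screen. ME-180 cells stably expressing bla under HRE control received test compounds in DMSO for 17 hrs (37C, 5% CO2), and beta-lactamase activity was then detected with the CCF4-AM FRET substrate.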
# [7] = qHTS assay to identify small molecule agonists of H2AX - cell viability counter screen (AID 1224847; calls by dose curve; further: top concentration of the series differs between compounds; nearly all actives have a fitted effect of over 30% in size)
# Method in brief: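 Compounds tested at 15 concentrations were incubated 3 hr at 37C with wild-type CHO-K1 cells; cellular ATP-based luminescence (CellTiter-Glo) indicated viability.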
# [8] = qHTS RealTime-Glo MT Cell Viability Assay in HepG2 cells - 24 hour (AID 1224867); further: nearly all actives have a fitted effect of over 50% in size
# Method in brief: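 Cells + NanoLuc/prosubstrate dispensed (600 cells/well) → 5 h at 37 C/5% CO2 → compounds in DMSO transferred → 40 h incubation at 37 C, luminescence read at 0, 8, 16, 24, 32, 40 h.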
# [9] = qHTS RealTime-Glo MT Cell Viability Assay in HEK293 cells - 32 hour (AID 1224868); further: top concentration of the series differs between compounds; nearly all actives have a fitted effect of over 50% in size
# Method in brief: (§1)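 Tox21 10K qHTS, HEK293, 600 cells/well, RealTime-Glo reagent co-dispensed with cells; 5 h preincubation, compound by pintool, 37 C, luminescence at 0–40 h.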
# [10] = A CellTox Green Cytotoxicity Assay to monitor cytotoxicity in HEK293 cells - 0 hour (AID 1224869); further: nearly all actives have a fitted effect of over 50% in size
# Method in brief: (§2)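 Dead-cell fluorescence measured kinetically: asymmetric cyanine dye, HEK293, 600 cells/well, 5 h settle, 23 nL cpd/DMSO, 37 C, reads 0–40 h every 8 h.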
# [11] = qHTS RealTime-Glo MT Cell Viability Assay in HepG2 cells - 40 hour (AID 1224870); further: nearly all actives have a fitted effect of over 50% in size
# Method in brief: (§3)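 Real-time viability: cells seeded at 600 per well together with NanoLuc and cell-permeant prosubstrate, compounds added after 5 h incubation. Luminescence tracked at 0, 8, 16, 24, 32 and 40 h of exposure.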
# [12] = A CellTox Green Cytotoxicity Assay to monitor cytotoxicity in HEK293 cells - 40 hour (AID 1224871); further: nearly all actives have a fitted effect of over 45% in size
# Method in brief: as §2
# [13] = qHTS RealTime-Glo MT Cell Viability Assay in HEK293 cells - 16 hour (AID 1224872)
# Method in brief: as §1
# [14] = qHTS RealTime-Glo MT Cell Viability Assay in HepG2 cells - 8 hour (AID 1224873); further: nearly all actives have a fitted effect of over 55% in size
# Method in brief: as §3
# [15] = qHTS RealTime-Glo MT Cell Viability Assay in HEK293 cells - 40 hour (AID 1224874); conditions: RealTime-Glo luminescence; max response: active compounds read low; further: nearly all actives have a fitted effect of over 50% in size
# Method in brief: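 600 HEK293 cells per well, dispensed already mixed with RealTime-Glo MT reagents. Compound dosing came 5 h later. The same wells were read for luminescence at 0, 8, 16, 24, 32 and 40 h of exposure at 37 C.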
# [16] = qHTS assay to identify small molecule agonists of the estrogen related receptor signaling pathway with the pleiotropic PPARgamma coactivator (PGC) from Tox21 10K library (AID 1224842); further: nearly all actives have a fitted effect of over 15% in size
# Method in brief: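 Luminescence from One-Glo (30 min, room temperature) measured after PGC/ERR cells had 18 h at 37 C with pinned compound (23 nL in DMSO). Cells had been seeded at 2,000 per well and pre-incubated 6 h.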
# [17] = qHTS assay to identify small molecule antagonists of the estrogen related receptor (ERR) signaling pathway from Tox21 library (AID 1224848); further: nearly all actives have a fitted effect of over 50% in size
# Method in brief: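 ERR cell line, 2,000 cells/well. 6 h settle, then compound (DMSO) added; 18 h at 37 C; ONE-Glo luminescence after 30 min RT.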
# [18] = qHTS assay to identify small molecule agonists of the estrogen related receptor (ERR) signaling pathway from Tox21 library (AID 1224849; calls by dose curve; further: nearly all actives have a fitted effect of over 15% in size); conditions: ERR reporter cell line, ONE-Glo luciferase, 18 h; at 92.4 µM (top of the series) unless noted
# Method in brief: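 Quantitative HTS in agonist format: NTP ERR cell line, compounds transferred in DMSO after 6 h plating, 18 h incubation at 37 C, ONE-Glo luminescence endpoint.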
# [19] = A CellTox Green Cytotoxicity Assay to monitor cytotoxicity in HEK293 cells - 24 hour (AID 1224875); further: nearly all actives have a fitted effect of over 45% in size
# Method in brief: as §2
# [20] = qHTS assay to identify small molecule antagonists of the estrogen related receptor signaling pathway with the pleiotropic PPARgamma coactivator (PGC) from Tox21 10K library (AID 1224841; call rule not given here)
# Method in brief: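 Cells stably carrying the PGC/ERR reporter, seeded at 2,000 per well, received pin-transferred compounds 6 h post-plating. Exposure lasted 18 h at 37 C. Signal: One-Glo luminescence.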
# Nuclear receptor subfamily 1 group I member 3 (Homo sapiens), sequence (Q14994 whole entry, looked up): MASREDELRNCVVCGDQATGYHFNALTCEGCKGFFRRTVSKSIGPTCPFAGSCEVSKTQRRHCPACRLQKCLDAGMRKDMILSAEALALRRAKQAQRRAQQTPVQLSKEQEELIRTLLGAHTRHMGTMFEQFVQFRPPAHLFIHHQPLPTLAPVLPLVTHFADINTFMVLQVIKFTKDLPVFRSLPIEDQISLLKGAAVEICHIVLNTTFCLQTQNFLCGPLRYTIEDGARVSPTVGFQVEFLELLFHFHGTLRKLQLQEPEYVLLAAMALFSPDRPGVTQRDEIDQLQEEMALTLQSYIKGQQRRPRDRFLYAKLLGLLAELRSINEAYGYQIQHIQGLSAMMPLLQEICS
# Thyrotropin receptor (Homo sapiens), sequence (P16473 whole entry, looked up): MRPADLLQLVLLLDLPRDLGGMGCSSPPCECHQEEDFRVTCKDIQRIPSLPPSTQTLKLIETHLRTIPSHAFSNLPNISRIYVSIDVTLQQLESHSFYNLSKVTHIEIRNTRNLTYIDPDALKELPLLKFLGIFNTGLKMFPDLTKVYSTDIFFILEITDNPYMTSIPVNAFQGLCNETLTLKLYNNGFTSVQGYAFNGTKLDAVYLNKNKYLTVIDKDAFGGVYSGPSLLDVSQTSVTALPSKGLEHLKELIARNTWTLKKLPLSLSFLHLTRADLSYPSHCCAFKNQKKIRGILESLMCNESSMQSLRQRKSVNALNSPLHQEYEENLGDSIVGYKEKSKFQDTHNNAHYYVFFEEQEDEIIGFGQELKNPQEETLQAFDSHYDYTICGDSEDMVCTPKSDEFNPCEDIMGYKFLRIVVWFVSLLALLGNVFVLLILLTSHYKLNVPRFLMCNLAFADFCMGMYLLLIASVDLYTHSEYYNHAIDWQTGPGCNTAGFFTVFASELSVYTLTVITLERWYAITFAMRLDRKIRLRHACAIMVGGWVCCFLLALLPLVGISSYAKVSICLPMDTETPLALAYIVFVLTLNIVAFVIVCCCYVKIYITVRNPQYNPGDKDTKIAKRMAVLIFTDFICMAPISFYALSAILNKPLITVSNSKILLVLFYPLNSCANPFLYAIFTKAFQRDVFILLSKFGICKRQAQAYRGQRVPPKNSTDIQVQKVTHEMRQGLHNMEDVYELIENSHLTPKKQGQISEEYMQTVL
SMILES,Potency [1],outcome [2],outcome [3],outcome [4],outcome [5],outcome [6],outcome [7],outcome [8],Potency [9],Potency [10],outcome [11],Potency [12],Potency [13],outcome [14],max response [15] [%],outcome [16],Potency [17],"activity change, positive = activation [18]",Potency [19],outcome [20]
C[C@@H](O)C(=O)O,inactive,inactive,inactive,inactive,inactive,inactive,inactive,inactive,inactive,inactive,inactive,inactive,inactive,inactive,3.5,–,–,–,–,–
CC1c2ccccc2CN1NC(=O)c1ccc(Cl)c(S(N)(=O)=O)c1 (stereo unspecified),inactive,inactive,inactive,inactive,inactive,inactive,–,inactive,inactive,inactive,inactive,inactive,inactive,inactive,-0.0255,inactive,inactive,3.24% [at 42.5 µM],inactive,–
O=C1CCCCO1,inactive,inactive,inactive,inactive,inactive,inactive,inactive,inactive,inactive,inactive,inactive,inactive,inactive,inactive,1.35,–,–,–,–,–
CCCCCc1cccc(=O)o1,inactive,inactive,inactive,inactive,inactive,inactive,inactive,inactive,inactive,inactive,inactive,inactive,inactive,inactive,-0.0336,–,–,–,–,–
OC[C@@H](O)C(O)[C@@H](O)CO (stereo partly specified),inactive,inactive,–,inactive,inactive,inactive,inactive,inactive,inactive,inactive,inactive,inactive,inactive,inactive,-0.153,inactive,inactive,9.91%,–,inactive
c1ccc(B(c2ccccc2)c2ccccc2)cc1,48.5 µM (active),inactive,–,inactive,inactive,inactive,inactive,inactive,–,inactive,inactive,inactive,–,–,–,inactive,inactive,–,inactive,inactive
CC1=C(C(=O)O)N2C(=O)[C@@H](NC(=O)[C@H](N)c3ccccc3)[C@H]2SC1,inactive,inactive,–,inactive,inactive,–,inactive,inactive,inactive,inactive,inactive,inactive,–,inactive,0.975,inactive,inactive,5.12% [at 42.5 µM],–,inactive
CC(=O)OC(C)=O,inactive,inactive,inactive,inactive,inactive,inactive,inactive,inactive,inactive,inactive,inactive,inactive,inactive,inactive,9.5,–,–,–,inactive,–
O=C(O)CNC(=O)CNC(=O)CNC(=O)CSC(=O)c1ccccc1,inactive,inactive,inactive,inactive,inactive,inactive,inactive,inactive,inactive,inactive,inactive,inactive,inactive,inactive,6.64,–,–,–,–,–
CC(C)(CO)C(O)C(=O)NCCCO (stereo unspecified),inactive,inactive,inactive,inactive,inactive,–,inactive,inactive,inactive,inactive,inactive,inactive,–,–,2.36,inactive,inactive,0.356%,inactive,–
Nc1nc(-c2ccccc2)c(Br)c(=O)[nH]1,inactive,inactive,–,inactive,inactive,inactive,inactive,inactive,inactive,inactive,inactive,inactive,inactive,inactive,-3.06,inactive,inactive,-6.57% [at 42.5 µM],inactive,–
c1ccc2cnccc2c1,inactive,inactive,–,inactive,inactive,inactive,inactive,inactive,inactive,inactive,inactive,inactive,inactive,inactive,9.26,inactive,inactive,7.4%,inactive,–
CC(C)(C)NC[C@H](O)COc1cccc2c1CCCC2=O,inactive,inactive,–,inactive,inactive,–,inactive,inactive,–,–,inactive,–,inactive,–,-12,inactive,inactive,4.14% [at 42.5 µM],–,inactive
ONc1ccccc1,60.5 µM (active),inactive,inactive,inactive,inactive,inactive,–,inactive,inactive,inactive,inactive,–,inactive,inactive,-13.8,–,inactive,20.7% (active),inactive,inactive
CCC(=O)c1c(O)cc(O)cc1O,inactive,inactive,inactive,inactive,inactive,inactive,inactive,inactive,inactive,inactive,inactive,–,inactive,inactive,11.1,inactive,–,-13.5% [at 42.5 µM],inactive,–
